High-throughput results as filed in PubChem BioAssay.
HepG2 viability: qHTS for Inhibitors of TGF-b: Cytotox Counterscreen | 0.76% of 410,000 active | Potency, µM (doses to about 46.1 µM), for the others: top-dose activity change, negative = cytotoxicity, most hits filed as cytotoxic | AID 588856, 2011 | HepG2 CAGA-GFP viability, ATP luminescence, 18 h; note: potency is the fitted concentration of half-maximal effect
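CellTiter-Glo luminescence gave cytotoxicity after 18 hours at 37 degrees C. The cells were HepG2 CAGA-GFP in 1% FBS DMEM, stimulated with 500 pg/mL TGF-beta after compound addition. %Activity was normalised to no-cell wells (complete cell-killing) and DMSO (no toxicity), and curves were fitted and classified.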
TGFb SMAD3 inh: qHTS for Inhibitors of TGF-b; HepG2 CAGA-GFP TGF-b/SMAD3 reporter, GFP fluorescence, 18 h; TGF-beta stimulated, 500 pg/mL final; Potency, µM (series often up to 46.1 µM), without a hit: top-dose activity, negative = inhibition, most hits filed as inhibitors; 1.2% of 410,000 active; AID 588855, 2011; note: potency is the fitted concentration of half-maximal effect; % is set by controls: 0 for no effect and ±100 for the full control effect; nearly all actives have a fitted effect of over 65% in size
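Read-out: total well GFP (ex488/em500-530) summed from mean per-cell fluorescence. Cells: HEPG2 CAGA-GFP, 1% FBS DMEM, 18 h at 37 degrees C with 500 pg/mL final TGF-beta. Unstimulated wells served as the full-inhibition control; stimulated DMSO wells = 0%.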
D3 antag: qHTS of D3 Dopamine Receptor Antagonist: qHTS. 2.5% of 360,000 active. D3R cells, DiscoveRx beta-arrestin luminescence, antagonist mode; active compounds read low. D(3) dopamine receptor (Homo sapiens), P35462. max response, negative = inhibition, %; in the data active = max response below about -50%; inconclusive = no clear call, values can overlap the other calls; note: % is set by controls: 0 for no effect and ±100 for the full control effect
Target sequence (P35462 whole entry, looked up): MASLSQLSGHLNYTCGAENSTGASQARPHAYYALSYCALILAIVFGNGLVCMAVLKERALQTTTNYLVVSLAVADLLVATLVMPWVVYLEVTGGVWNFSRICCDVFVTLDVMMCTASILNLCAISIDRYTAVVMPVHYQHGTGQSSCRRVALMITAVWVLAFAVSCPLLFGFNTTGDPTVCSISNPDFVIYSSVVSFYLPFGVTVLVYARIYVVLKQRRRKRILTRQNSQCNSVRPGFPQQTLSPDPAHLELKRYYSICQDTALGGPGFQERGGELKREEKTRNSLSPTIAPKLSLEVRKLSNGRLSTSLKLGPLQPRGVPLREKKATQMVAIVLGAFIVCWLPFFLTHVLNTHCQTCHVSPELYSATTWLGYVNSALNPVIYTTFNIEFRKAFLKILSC
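Cells plated overnight at 1500 cells/well, then exposed to library compounds with dopamine controls for 90 minutes at 37 degrees C. DiscoveRx reagent added for 30–60 minutes at room temperature; luminescence read, quantitative HTS format.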
ATXN2 expr inh: Primary qHTS for Inhibitors of ATXN expression; HEK-293 ATXN2-luciferase reporter, luminescence, 24 h; Potency, µM (top dose mostly 57 µM), for inactives: at the top dose activity change, negative = inhibition, actives largely listed as inhibitors; 0.72% of 360,000 active; AID 1745845, 2022; note: potency is the fitted concentration of half-maximal effect; % is set by controls: 0 for no effect and ±100 for the full control effect; nearly all actives have a fitted effect of over 55% in size
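ATXN2-luciferase reporter cells (luciferase flanked by upstream and downstream ATXN2 gene portions) were treated 24 h at 37 °C with compounds at up to 57 uM. SteadyGlo luminescence gave expression; GF-AFC fluorescence gave viability.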
D3 ag: qHTS of D3 Dopamine Receptor Agonist: qHTS; AID 652048, 2013; max activation, %; 0.58% of 410,000 active; D3R DiscoveRx beta-arrestin cells, luminescence, 90 min; in the data active = max activation above about 30%; note: 0% is about no effect
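Agonist-mode cell screen: cells plated at 1500/well and incubated overnight at 37 °C, then exposed to library compounds for 90 min at 37 °C. Detection reagent was added for 30–60 min at room temperature, and luminescence was read.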
ATXN viability: Viability Counterscreen for Primary qHTS for Inhibitors of ATXN expression; S2 cells (HEK-293 line with an ATXN2-luciferase reporter) viability, CellTiter-Fluor protease fluorescence, 24 h; Potency, µM (top dose mostly 56.7 µM), usual class: cytotoxic; 0.49% of 400,000 active; note: potency is the fitted concentration of half-maximal effect; nearly all actives have a fitted effect of over 40% in size
Numbers without * were called inactive; i = inactive; ? = inconclusive; . = no result shown; ! = not active in a repeat; [ ] = another dose, or the depositor's remark. Rows were chosen to be rich in hits. Some 4.7% of all compounds tested hit in one or more screens of this group. Unless noted, calls come from the whole dose curve; as a rule, active = well fitted curve in the direction sought with a large enough effect; inconclusive = small, poorly fitted or top-dose-only effect, or another doubt; inactive = no such curve, though single readings can be large; an effect the other way counts as inactive or inconclusive.

SMILES	HepG2 viability	TGFb SMAD3 inh	D3 antag	ATXN2 expr inh	D3 ag	ATXN viability
Cc1ccc2c(=O)cc(CSc3ncn[nH]3)[nH]c2c1C	-2%	-6%	.	1%	-13	i
C=CC[C@@H]1Cc2c(Br)ccc(Br)c2[C@@H](CC=C)N1	-1%	-10%	4	-3%	32*	i
O=C(CCc1nc2ccccc2s1)N1CCOc2ccc(CN3CCc4sccc4C3)cc2C1	.	.	.	.	.	i
CCN(CCCC(=O)c1ccc(F)cc1)CCc1ccccc1	-2%	-1%	-28	-14%	32*	i
COc1ccc(C(=O)c2cn(Cc3ccccc3F)c3ccc(F)cc3c2=O)cc1	-14%	?	.	-21%	-1	i
Oc1cccc2cc(Nc3ccccc3)cnc12	0%	3.5µM*	.	7.1µM*	.	?
COc1ccc(/C(C)=N\Nc2nc(-c3ccc(Cl)cc3)cc(C(F)(F)F)n2)cc1OC	-20%	-1%	34	?	45*	i
C=CC[C@H](CC(=O)N(CCO)Cc1ccccc1)C(=O)NC[C@H](OC(=O)[C@@H](CC=C)Cc1ccc(F)cc1)c1ccccc1	-40%	?	32	?	-7	25µM*
O=C1C2C3C=CC(C4CC34)C2C(=O)N1CCCCN1CCN(c2ccc(F)cc2)CC1 (stereo unspecified)	-27%	-8%	-85*	-6%	-32	i
Cc1cccc(CSc2ncc(Cl)c(C(=O)Nc3nc4ccc(F)cc4s3)n2)c1	1%	-1%	.	6%	3	i
NNC(=O)c1cccc(COc2ccc(Br)cc2)c1	-8%	-3%	20	-34%	-5	i
COC(=O)C[C@H]1c2cc(F)cc(F)c2S(=O)(=O)N1C1CCN(Cc2ccccc2)CC1	-20%	-19%	-69*	1%	-66	i
O=C(C[n+]1cccc2cccc(O)c21)c1ccc2ccccc2c1	-4%	6%	.	.	.	.
CC(C)OCCCn1c(SCC(N)=O)nc2c(sc3ccccc32)c1=O	-40%	0%	.	-22%	-9	i
CN(Cc1ccccc1)c1ccc(C(CC(N)=O)NC(=O)c2ccc(Br)cc2)cc1[N+](=O)[O-] (stereo unspecified)	-23%	?	-52*	?	-52	?
Clc1ccc(C(c2ccccc2Cl)C(Cl)Cl)cc1 (stereo unspecified)	5%	11%	-14	?	7	i
CCN(CC)c1ccc2c(c1)oc(=O)c1c(Cl)cc(=O)oc12	14µM*	?	-91*	?	-12	?
C[C@@]12C(=O)N(CCO)CC(=O)N1[C@H](/C=C/c1ccccc1)[C@@H]1C(=O)N(c3ccccc3)C(=O)[C@@H]12	-1%	-26%	-59*	-3%	-4	i
Cc1ccc(O)c(C(CC(=O)NC(C)C)c2ccccc2)c1 (stereo unspecified)	-41%	?	5	-31%	4	i
O=C1OC(c2ccccc2)/C(=C(/O)c2ccc(Cl)cc2)C1=O (stereo unspecified)	-12%	7%	-62*	-4%	-5	i
CCCCCN=Cc1c(C)[nH]n(-c2nc3ccccc3s2)c1=O	1.4µM*	-15%	40	13µM*	28	i
Cc1cc(NS(=O)(=O)c2ccc(NC(=O)C(F)(F)F)cc2)nc(C)n1	0%	-3%	-9	-4%	30*	i
CC(=O)c1ccc(Nc2ccc([N+](=O)[O-])c3nonc23)cc1	-19%	11µM*	-12	.	-6	?
C=CCc1ccccc1OCC(O)CN1CCN(c2ccc(C)cc2)CC1 (stereo unspecified)	-31%	?	-59*	?	-30	i
O=C(c1ccccc1)C(CCC(CN1CCOCC1)C(=O)c1ccccc1)CN1CCOCC1 (stereo unspecified)	-104%	?	-11	22µM*	-23	.
SMILES	HepG2 viability	TGFb SMAD3 inh	D3 antag	ATXN2 expr inh	D3 ag	ATXN viability
Nc1cccc2nc3ccccc3cc12	14%	?	-15	7.9µM*	-3	.
CCCCCCCCCCOC(=O)Cn1c(COc2ccc(Cl)cc2)[n+](C)c2ccccc21	13µM*	13µM*	16	.	1	.
Oc1ccc(Cl)cc1C1C=C(c2ccc3c(c2)OCO3)NC(c2ccc(C(F)(F)F)cc2)N1 (stereo unspecified)	-92%	16µM*	.	.	.	.
NC(=O)C1CCCN(Cc2ccc3c(c2)CN(Cc2cn[nH]c2-c2ccc(F)cc2)CCO3)C1 (stereo unspecified)	.	.	.	.	.	i
COc1ccc2c(c1)CCc1cnc(-n3ncc(C(=O)N(C)CCc4ccccn4)c3C)nc1-2	.	.	.	.	.	i
CCCCCCn1c(=O)n2n(c1=O)[C@@H]1CN(S(=O)(=O)c3ccc(C)cc3)C[C@]1(O)[C@@H](OC(=O)NCC1CCCCC1)C2	-118%	?	0	?	5	.
CCCN1CCC(N2CCN(c3cccc(C(F)(F)F)c3)CC2)CC1	-28%	-11%	?	-16%	-27	i
O=C(CCCn1c(=O)c2ccccc2n(CC(=O)Nc2ccc(F)cc2F)c1=O)NCc1ccccc1Cl	-4%	-50%	.	-10%	-15	i
CC(C)CC(N)c1csc(Nc2ccc(C(=O)N(C)Cc3ccccc3)cn2)n1 (stereo unspecified)	-109%	?	0	28µM*	-12	28µM*
Cc1ccc2c(c1)N(CC(=O)NCc1cccc(Cl)c1)C(=O)c1cccnc1O2	-4%	?	.	.	-24	.
CCc1ccc(S(=O)(=O)N2c3ccc(C)cc3C3CN(C)CCC32)cc1 (stereo unspecified)	-26%	-1%	?	3%	-20	i
CC(=O)c1ccc(NC(=O)c2noc3c2CCC3)cc1	-8%	0%	14	4µM*	3	i
CCCOc1ccc(C(=O)NCC(c2cccs2)N(C)C)cc1OC (stereo unspecified)	1%	0%	?	0%	-29	i
Cc1[nH]c2ccccc2c(=O)c1C(=O)/C=C/c1ccccc1	-50%	?	?	11µM*	-5	14µM*
CCOc1ccc2c(ccc(/C=C/c3cc(C)c4cccnc4c3O)[n+]2C)c1	-103%	7.1µM*	?	?	-11	7.5µM*
Cc1ccc(Sc2ccc(N3CCCC(C(=O)Nc4ccc(F)c(Cl)c4)C3)nn2)cc1 (stereo unspecified)	0%	-20%	.	-3%	-3	?
COc1ccccc1N1CCN(Cc2ccsc2)CC1	-15%	-13%	-92*	-9%	-10	i
CCCCCCCCCCCCCCCC[N+](C)(C)CC	-110%	?	10	14µM*	-16	18µM*
